Values joined by “and” are separate entries in the source; they are usually repeats but may differ in a detail not shown here. Equal values may be shown once. Hit rate of the full screen: of about 5,500 compounds, about 2,000 (36%) were called active. Another 18% or so got no clear call; they are omitted. Cut-off read from the data, not from the text of the source: active = normalized growth mostly below about 0.91 (no sharp cut-off); inconclusive = no clear call, values can overlap the other calls; inactive = mostly above about 0.92. The list shows a part of the results.
Experiment: chemical genetic growth profiling, strain panel (AID 1159580);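 note: tested at 20 µM; growth read once vehicle control cultures reached saturation at 30 °C; 1 = growth at the plate median or of vehicle wells; lower values mean less growth of the strain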
Conditions: S. cerevisiae deletion strains, growth OD

Measured: normalized growth

OC(CCN1CCCCC1)(c1ccccc1)C1CCCCC1 (stereo unspecified)
active: locus YER155C, strain BEM2, hits give low values 0.791
inactive: locus YAL013W, strain DEP1, hits give low values 1.01 | locus YAL021C, strain ccr4, hits give low values 0.968 | locus YAL026C, strain drs2, hits give low values 0.994 | locus YAL030W, strain snc1, hits give low values 0.97 | locus YAL040C, strain CLN3, hits give low values 1.06 | locus YBL061C, strain skt5, hits give low values 0.979 | locus YBR009C, strain hhf1, hits give low values 0.993 | locus YBR021W, strain FUR4, hits give low values 0.998 | locus YBR023C, strain chs3, hits give low values 0.977 | locus YBR171W, strain sec66, hits give low values 0.974 | locus YBR229C, strain ROT2, hits give low values 1.01 | locus YBR231C, strain swc5, hits give low values 0.957 | locus YBR279W, strain paf1, hits give low values 0.984 | locus YCL011C, strain gbp2, hits give low values 0.978 | locus YCL016C, strain dcc1, hits give low values 0.993 | locus YCL029C, strain bik1, hits give low values 1 | locus YCL061C, strain MRC1 (second series), hits give low values 0.981 | locus YCL061C, strain MRC1, hits give low values 0.966 | locus YCL069W, strain vba3, hits give low values 0.974 | locus YCR088W, strain abp1, hits give low values 0.98 | locus YDL005C, strain med2, hits give low values 0.972 | locus YDL035C, strain GPR1, hits give low values 1.01 | locus YDL040C, strain nat1, hits give low values 0.98 | locus YDL074C, strain BRE1, hits give low values 0.999 | locus YDL101C, strain DUN1, hits give low values 1.01 | locus YDL134C, strain PPH21, hits give low values 1.01 | locus YDL185W, strain tfp1, hits give low values 1 | locus YDL192W, strain arf1, hits give low values 1.01 | locus YDR001C, strain nth1, hits give low values 0.969 | locus YDR069C, strain doa4, hits give low values 0.948 | locus YDR101C, strain arx1, hits give low values 0.995 | locus YDR137W, strain rgp1, hits give low values 1.02 | locus YDR150W, strain NUM1, hits give low values 1.02 and 0.996 | locus YDR159W, strain sac3, hits give low values 0.998 | locus YDR162C, strain NBP2, hits give low values 1.01 | locus YDR195W, strain ref2 0.927 | locus YDR297W, strain sur2, hits give low values 0.965 | locus YDR318W, strain mcm21, hits give low values 0.991 | locus YDR334W, strain swr1, hits give low values 0.975 | locus YDR335W, strain msn5, hits give low values 0.975 | locus YDR363W, strain ESC2, hits give low values 0.954 | locus YDR388W, hits give low values 0.996 | locus YDR392W, strain spt3, hits give low values 1.01 | locus YDR502C, strain sam2, hits give low values 0.998 | locus YEL003W, strain gim4, hits give low values 0.975 | locus YEL037C, strain rad23, hits give low values 0.969 | locus YEL061C, strain CIN8 (second series), hits give low values 0.974 | locus YEL061C, strain CIN8, hits give low values 1.01 | locus YER002W, strain NOP16, hits give low values 1.03 | locus YER015W, strain faa2, hits give low values 0.976 | locus YER016W, strain bim1, hits give low values 1 | locus YER110C, hits give low values 1 | locus YER111C, strain swi4, hits give low values 0.961 | locus YER155C, strain BEM2 (second series), hits give low values 0.929 | locus YER167W, strain BCK2, hits give low values 1.01 | locus YFR010W, strain ubp6, hits give low values 0.975 | locus YGL078C, strain dbp3, hits give low values 0.991 | locus YGL086W, strain mad1, hits give low values 0.993 | locus YGL167C, strain pmr1, hits give low values 0.961 | locus YGL173C, strain kem1, hits give low values 0.934 | locus YGL227W, strain vid30, hits give low values 0.982 | locus YGL240W, strain doc1, hits give low values 0.961 | locus YGL248W, strain PDE1, hits give low values 1.01 | locus YGL253W, strain hxk2, hits give low values 0.97 | locus YGR078C, strain PAC10, hits give low values 0.996 | locus YGR135W, strain pre9, hits give low values 0.985 | locus YGR229C, strain SMI1, hits give low values 1 and 0.945 | locus YGR252W, strain gcn5, hits give low values 0.975 | locus YHR013C, strain ard1, hits give low values 0.971 | locus YHR027C, strain rpn1, hits give low values 0.988 | locus YHR030C, strain SLT2, hits give low values 1.02 and 0.961 | locus YHR079C, strain IRE1 (second series), hits give low values 0.992 | locus YHR079C, strain IRE1, hits give low values 0.99 | locus YHR094C, strain hxt1, hits give low values 1 | locus YHR129C, strain ARP1, hits give low values 1.01 | locus YHR142W, strain chs7, hits give low values 0.978 | locus YHR200W, strain rpn10, hits give low values 1 | locus YIL066C, strain RNR3, hits give low values 1.01 | locus YIL073C, strain SPO22, hits give low values 1.05 | locus YIL125W, strain kgd1, hits give low values 1 | locus YIR030C, strain dcg1, hits give low values 0.999 | locus YJL092W, strain hpr5, hits give low values 0.954 | locus YJL095W, strain BCK1 (second series), hits give low values 0.971 | locus YJL095W, strain BCK1, hits give low values 0.984 and 0.98 | locus YJL115W, strain asf1, hits give low values 0.961 | locus YJL129C, strain trk1, hits give low values 0.953 | locus YJL134W, strain LCB3, hits give low values 1.01 | locus YJL154C, strain vps35, hits give low values 0.971 | locus YJL164C, strain tpk1, hits give low values 1.01 | locus YJL166W, strain qcr8, hits give low values 0.925 | locus YJL168C, strain set2, hits give low values 0.991 | locus YJL187C, strain SWE1 (second series), hits give low values 1.01 | locus YJL187C, strain SWE1, hits give low values 0.975 | locus YJR043C, strain POL32, hits give low values 1.01 | locus YJR066W, strain TOR1, hits give low values 0.93

Reference: PubChem BioAssay AID1159580 (chemical genetic matrix, 2015)
